This note sets out measurements from PubChem BioAssay (Tox21).

Experiment [1] is described as follows: qHTS assay to identify small molecule agonists of the vitamin D receptor (VDR) signaling pathway - cell viability counter screen (AID 743224). Note: nearly all actives have a fitted effect of over 50% in size. Note: potency is the fitted concentration of half-maximal effect. In short, it runs like this:
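VDR-bla cells, 4 h after plating, exposed to compounds for 16 h at 37C; viability then read in the same wells as CellTiter-Glo luminescence after 30 min at room temperature, following the bla FRET read.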

Experiment [2] can be described thus: qHTS assay to identify small molecule antagonists of the vitamin D receptor (VDR) signaling pathway - cell viability counter screen (AID 743225). Note: nearly all actives have a fitted effect of over 50% in size. Note: potency is the fitted concentration of half-maximal effect. In short, it runs like this: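 HEK293T VDR-bla; cpd + 1a,25-(OH)2D3 3 nM final, 16 h 37C/5% CO2; B/G FRET substrate 2 h RT; then CellTiter-Glo 30 min RT, luminescence.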
A short description of experiment [3]: qHTS assay to identify small molecule agonists of the NFkB signaling pathway - cell viability counter screen (AID 1159515; calls by dose curve; note: nearly all actives have a fitted effect of over 55% in size; note: potency is the fitted concentration of half-maximal effect; for activity, negative = cytotoxic: % is set by controls: 0 for no effect and ±100 for the full control effect). The essentials:
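NFkB-bla ME-180 cells, 2,000/well, plated overnight at 37 C; compound added for 5 hr at 37 C. Viability read in the same wells as the bla reporter, by CellTiter-Glo luminescence after 30 min at room temperature.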

Experiment [4] is described as follows: qHTS assay to identify small molecule agonists of the endoplasmic reticulum stress response signaling pathway (AID 1159516; active = well fitted activation curve with a large enough effect in the signal ratio in the repeat runs, not every such curve was filed as active; the % refers to the signal ratio; note: % is set by controls: 0 for no effect and ±100 for the full control effect). The essentials: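 CellSensor ESRE-bla HeLa cells, 1,500 per well, plated overnight, then exposed to compounds for 5 hr at 37 C. Beta-lactamase reporter read with LiveBLAzer B/G FRET substrate after 2 hr at room temperature, 405 nm excitation, 460 and 530 nm emission.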

Experiment [5] has as its target Nuclear receptor ROR-gamma (Homo sapiens) (UniProt P51449). The experiment in a line: qHTS assay to identify small molecule antagonists of the retinoid-related orphan receptor gamma (ROR-gamma) signaling pathway (AID 1159521;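 note: CHO cells with doxycycline inducible ROR-gamma driving an RORE luciferase reporter; top concentration of the series differs between compounds; % is set by controls: 0 for no effect and ±100 for the full control effect; nearly all actives have a fitted effect of over 50% in size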). The essentials: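 Cells were plated, rested 4 h at 37 C, exposed to compounds for 2 h, then given 1 uM final doxycycline hyclate to induce RORγ expression. After 16 h, ONE-Glo luminescence from the ROR response element reporter was measured.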

The nature of experiment [6]: qHTS assay to identify small molecule agonists of the AP-1 signaling pathway - cell viability counter screen (AID 1159525; calls by dose curve; note: nearly all actives have a fitted effect of over 55% in size). In short, it runs like this: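 ME-180 AP-1-bla, 2500 cells/well, Opti-MEM + 0.5% dialyzed FBS; overnight 37 °C; cpd 15-pt titration, 5 h 37 °C; CellTiter-Glo 30 min RT; luminescence read; normalised to TOAB and DMSO controls.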
A short description of experiment [7]: qHTS assay to identify small molecule agonists of the AP-1 signaling pathway (AID 1159526; calls by dose curve; note: potency is the fitted concentration of half-maximal effect; for activation: % is set by controls: 0 for no effect and ±100 for the full control effect).
A short description of experiment [8]: qHTS assay to identify small molecule antagonists of the retinoid acid receptor (RAR) signaling pathway - cell viability counter screen (AID 1159551). For activity change, negative = cytotoxicity: % is set by controls: 0 for no effect and ±100 for the full control effect. Note: nearly all actives have a fitted effect of over 35% in size. Note: potency is the fitted concentration of half-maximal effect. In short, it runs like this:
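C3RL4 RARE-luciferase cells, 1,000/well, incubated overnight, then dosed with compound plus 1 uM retinol (final). After 6 hr at 37 C, viability read by CellTiter-Glo ATP luminescence following 30 min at room temperature.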

A short description of experiment [9]: qHTS assay to identify small molecule agonists of the retinoic acid receptor (RAR) signaling pathway (AID 1159553). Note: potency is the fitted concentration of half-maximal effect. The conditions noted are these: C3RL4 RARE luciferase reporter, agonist, 6 h; activation: at 73.3 µM (top of the series) unless noted. In short, it runs like this:
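C3RL4 RARE-luciferase cells were seeded at 1,000/well and grown overnight at 37 C, then exposed to compounds for 6 hr at 37 C, 5% CO2. Luciferase reagent was added and luminescence was read after 30 min at room temperature.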

The nature of experiment [10]: qHTS assay to identify small molecule antagonists of the retinoid-related orphan receptor gamma (ROR-gamma) signaling pathway - cell viability counter screen (AID 1159520). Note: % is set by controls: 0 for no effect and ±100 for the full control effect; nearly all actives have a fitted effect of over 50% in size. The essentials: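 Tet-on ROR gamma CHO cells (1,000/well) were plated 4 hr, given compounds in DMSO for 2 hr at 37 C, then induced with 1 uM final doxycycline for 16 hr. Viability was read as ATP by CellTiter-Glo luminescence after 30 min.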

Experiment [11] can be described thus: qHTS assay to identify small molecule agonists of the RXR signaling pathway - cell viability counter screen (AID 1159529). In short, it runs like this: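 Steps: seed RXR-alpha-UAS-bla HEK 293T cells in assay medium containing 2% charcoal-stripped FBS; incubate 5 hr; add compounds in DMSO; incubate 16 hr at 37 C; after the bla read, add CellTiter-Glo and read luminescence at 30 min.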

A short description of experiment [12]: qHTS assay to identify small molecule antagonists of the retinoic acid receptor (RAR) signaling pathway (AID 1159552; note: nearly all actives have a fitted effect of over 50% in size; note: potency is the fitted concentration of half-maximal effect). The essentials: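 Retinol at 1 uM final stimulated RARE-luciferase expression in C3RL4 cells exposed to test compounds for 6 hr at 37 C. Reduced luminescence, read 30 min after detection reagent, indicated pathway antagonism.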
Experiment [13] addresses Retinoic acid receptor RXR-alpha (Homo sapiens) (UniProt P19793). The experiment in a line: qHTS assay to identify small molecule agonists of the RXR signaling pathway (AID 1159527; calls by dose curve; note: % is set by controls: 0 for no effect and ±100 for the full control effect; nearly all actives have a fitted effect of over 35% in size). In short, it runs like this:
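Cells plated at 2,000/well, rested 5 hr at 37 C, pin-dosed with DMSO compound solutions, incubated 16 hr, then loaded with B/G FRET substrate for 2 hr at RT before dual-emission fluorescence reading.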

Results filed as inconclusive are left out. Values without a mark were called inactive. The source made the active and inactive calls. Unless noted, calls come from the whole dose curve; as a rule, active = well fitted curve in the direction sought with a large enough effect in the repeat runs; inconclusive = weak or mixed curves; inactive = no such curve, though single readings can be large; an effect the other way counts as inactive or inconclusive.

Chain of Retinoic acid receptor RXR-alpha (Homo sapiens) (P19793 whole entry, looked up): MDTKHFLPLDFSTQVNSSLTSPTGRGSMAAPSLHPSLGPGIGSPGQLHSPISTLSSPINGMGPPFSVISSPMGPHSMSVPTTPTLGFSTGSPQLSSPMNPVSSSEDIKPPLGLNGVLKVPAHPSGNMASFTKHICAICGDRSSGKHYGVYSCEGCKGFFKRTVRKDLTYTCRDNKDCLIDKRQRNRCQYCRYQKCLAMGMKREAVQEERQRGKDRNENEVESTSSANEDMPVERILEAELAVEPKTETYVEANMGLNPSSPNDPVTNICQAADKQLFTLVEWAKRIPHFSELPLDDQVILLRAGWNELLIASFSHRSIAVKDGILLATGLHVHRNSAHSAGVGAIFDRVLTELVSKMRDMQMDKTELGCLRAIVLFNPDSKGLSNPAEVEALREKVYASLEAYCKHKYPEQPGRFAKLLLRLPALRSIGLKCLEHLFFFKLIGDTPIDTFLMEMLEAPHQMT

`CNC(=O)c1ccccc1Sc1ccc2c(/C=C/c3ccccn3)n[nH]c2c1`: the Potency in [1] is 29.8 µM (active); in experiment [2] it was 23.9 µM (active); in experiment [9], 0.188 µM (active). Moreover, the Potency result in [3], in experiment [4], in [5], in experiment [6], in [7] and in [8] was “inactive” in each case.

For the compound `C#C[C@]1(O)CC[C@H]2[C@@H]3[C@H](C)CC4=C(CCC(=O)C4)[C@H]3CC[C@@]21C`, the Potency entry in [1], in experiment [2], in [3], in experiment [4], in [10] and in experiment [6] was “inactive” each time. Moreover, the Potency result in [7], in [11], in [8] and in [9] was “inactive” throughout. The Potency in [12] was 29.8 µM (active).

As for `O=C(O)CN(CCN(CC(=O)O)CC(=O)O)CC(=O)O`, the activity change, negative = cytotoxicity is -2.08% [at 2.7 µM] in [1] and 1.05% [at 3.27 µM] in experiment [8]. For the same compound, the viability change, negative = cytotoxic in [2] was 4.84% [at 3.11 µM]; in [6], -2.04% [at 2.72 µM]. The activity, negative = cytotoxic in experiment [3] was -2.83% [at 3.12 µM]. Also, the activation was -1.14% [at 3.11 µM] in [4] and -6.85% [at 2.71 µM] in [13]. The activity, negative = cytotoxicity in experiment [10] is -1.43% [at 3.27 µM].

On to `CN(C)C(=O)COC(=O)Cc1ccc(OC(=O)c2ccc(N=C(N)N)cc2)cc1`, for which the Potency entry in [1], in [3], in experiment [4], in [10], in experiment [6] and in [7] was “inactive” throughout. Further, the Potency entry in [13] and in experiment [8] was “inactive” throughout.

`O=C(Nc1ccc2c(O)c(N=Nc3ccc(N=Nc4ccc(S(=O)(=O)O)cc4)cc3)c(S(=O)(=O)O)cc2c1)c1ccccc1`: the Potency entry in experiment [1], in experiment [2], in experiment [3], in [4], in experiment [6] and in experiment [13] was “inactive” in each case. Also, the Potency result in [11] and in experiment [9] was “inactive” throughout. The Potency in [8] is 24.3 µM (active).

Take `O=C(O)CCN(C1(C(=O)NO)CCCC1)S(=O)(=O)c1ccc(Oc2ccc(F)cc2)cc1`: the Potency result in experiment [1], in [2], in [3], in experiment [4], in experiment [10] and in [6] was “inactive” in each case. Moreover, the Potency result in experiment [7], in [11], in [8], in experiment [12] and in experiment [9] was “inactive” in each case.

As to `CCC(C)[O-].CCC(C)[O-].CCOC(=O)/C=C(/C)[O-].[Al+3]`, the Potency result in experiment [1], in experiment [2], in [3], in experiment [4], in [10] and in experiment [6] was “inactive” each time. For the same compound, the Potency entry in [7], in experiment [11], in [12] and in experiment [9] was “inactive” throughout.

Consider `Cc1cccc2cccnc12`, for which the Potency result in experiment [1], in experiment [2], in experiment [3], in experiment [4], in [10] and in [6] was “inactive” each time. Also, the Potency entry in [7], in experiment [13], in [11], in experiment [8] and in experiment [9] was “inactive” in each case.

In the case of `CCCCCCCC/C=C\CCCCCCCCN`, the Potency entry in experiment [3], in [4], in [5], in experiment [6], in experiment [7] and in [13] was “inactive” each time. For the same compound, the Potency entry in experiment [11] was “inactive”.

Take `CC(C)(C)C1CCC(=O)CC1`: the Potency in [1] was 49 µM (active); in experiment [3], 54.9 µM (active). For the same compound, the Potency entry in [2], in experiment [4], in experiment [10], in experiment [5], in experiment [6] and in experiment [8] was “inactive” in each case. Besides, the Potency result in experiment [12] was “inactive”.

As to `S=c1nccc[nH]1`, the Potency result in experiment [1], in experiment [2], in [3], in experiment [4], in experiment [10] and in experiment [6] was “inactive” in each case. In addition, the Potency entry in [13], in experiment [11] and in experiment [8] was “inactive” in each case. For the same compound, the Potency in experiment [7] is 49.1 µM (active).
